# Article PMC7862700, “An all-to-all approach to the identification of sequence-specific readers for epigenetic DNA modifications on cytosine”
# Tests used:
# Assay in all cases: DAPPL (digital affinity profiling via proximity ligation, sequencing); 10 mM Tris-HCl pH 7.5, 50 mM NaCl, 1 mM DTT, 4% glycerol, room temperature, 30 min; GST-TFs on glutathione beads, 16-mer random dsDNA library, 0.1% formaldehyde crosslink after washing; high values mean tight binding
# FLI1 = target: T1, FLI1 (Homo sapiens, UniProt Q01543 1-452); settings: protein: recombinant; tags: N-terminal GST; dsDNA, one strand shown
# T1 sequence: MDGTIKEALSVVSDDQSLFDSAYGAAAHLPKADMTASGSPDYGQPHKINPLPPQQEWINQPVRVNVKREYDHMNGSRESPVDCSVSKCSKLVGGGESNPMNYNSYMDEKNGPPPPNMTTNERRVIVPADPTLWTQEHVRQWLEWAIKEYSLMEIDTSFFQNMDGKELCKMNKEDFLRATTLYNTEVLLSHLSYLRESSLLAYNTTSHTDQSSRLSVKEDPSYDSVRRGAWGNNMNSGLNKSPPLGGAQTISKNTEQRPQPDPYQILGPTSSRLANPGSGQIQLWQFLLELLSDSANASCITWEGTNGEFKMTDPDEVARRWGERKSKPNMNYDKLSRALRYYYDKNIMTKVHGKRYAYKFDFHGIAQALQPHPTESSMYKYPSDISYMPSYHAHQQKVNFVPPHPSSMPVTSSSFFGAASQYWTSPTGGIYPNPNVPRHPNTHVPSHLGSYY
# Outline: (§1)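 In yeast, human transcription factors were expressed with a GST fusion, then pulled down on glutathione beads and given DNA barcodes. Pooled with a tag-only sample, they were exposed to 200 nmole of a 16-mer random double-stranded DNA library (Tris/NaCl/DTT/glycerol buffer, room temperature, 30 min), washed, crosslinked with 0.1% formaldehyde, proximity-ligated using BsaI/T4 ligase for 1 h at 37 °C, PCR-amplified and read on an Illumina NextSeq500. Each hexamer's frequency of reads for a factor, divided by the matching frequency for the tag-only sample, gives the binding signal.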
# ELK1 = target: T2, ELK1 (Homo sapiens, UniProt P19419 1-428); settings: protein: recombinant; tags: N-terminal GST; dsDNA, one strand shown
# T2 sequence: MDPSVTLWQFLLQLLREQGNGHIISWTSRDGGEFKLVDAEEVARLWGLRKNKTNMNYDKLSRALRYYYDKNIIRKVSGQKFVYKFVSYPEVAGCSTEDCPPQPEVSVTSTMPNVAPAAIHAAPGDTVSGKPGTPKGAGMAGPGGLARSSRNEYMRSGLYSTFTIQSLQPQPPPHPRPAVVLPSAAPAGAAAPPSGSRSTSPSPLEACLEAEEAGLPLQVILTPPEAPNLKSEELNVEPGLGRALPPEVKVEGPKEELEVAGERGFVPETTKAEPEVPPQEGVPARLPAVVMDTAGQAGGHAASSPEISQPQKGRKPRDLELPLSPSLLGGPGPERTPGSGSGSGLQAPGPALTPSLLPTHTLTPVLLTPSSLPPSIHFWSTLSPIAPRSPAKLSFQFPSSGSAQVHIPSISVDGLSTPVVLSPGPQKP
# Outline: as §1
# GABPA = target: T3, GABPA (Homo sapiens, UniProt Q06546 1-454); settings: protein: recombinant; tags: N-terminal GST; dsDNA, one strand shown
# T3 sequence: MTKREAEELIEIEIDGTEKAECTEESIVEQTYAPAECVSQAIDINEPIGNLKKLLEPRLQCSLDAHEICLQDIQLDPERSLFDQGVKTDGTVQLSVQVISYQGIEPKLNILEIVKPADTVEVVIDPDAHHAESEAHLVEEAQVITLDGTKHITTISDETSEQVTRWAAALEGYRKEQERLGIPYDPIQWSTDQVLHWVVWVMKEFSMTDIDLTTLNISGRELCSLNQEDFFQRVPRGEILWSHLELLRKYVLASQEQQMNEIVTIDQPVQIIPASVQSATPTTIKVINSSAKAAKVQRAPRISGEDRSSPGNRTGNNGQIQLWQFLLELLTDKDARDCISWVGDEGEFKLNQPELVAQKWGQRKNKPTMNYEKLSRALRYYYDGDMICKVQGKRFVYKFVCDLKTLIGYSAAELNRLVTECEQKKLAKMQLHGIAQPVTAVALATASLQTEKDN
# Outline: as §1
# ERG = target: T4, ERG (Homo sapiens, UniProt P11308 1-479); settings: protein: recombinant; tags: N-terminal GST; dsDNA, one strand shown
# T4 sequence: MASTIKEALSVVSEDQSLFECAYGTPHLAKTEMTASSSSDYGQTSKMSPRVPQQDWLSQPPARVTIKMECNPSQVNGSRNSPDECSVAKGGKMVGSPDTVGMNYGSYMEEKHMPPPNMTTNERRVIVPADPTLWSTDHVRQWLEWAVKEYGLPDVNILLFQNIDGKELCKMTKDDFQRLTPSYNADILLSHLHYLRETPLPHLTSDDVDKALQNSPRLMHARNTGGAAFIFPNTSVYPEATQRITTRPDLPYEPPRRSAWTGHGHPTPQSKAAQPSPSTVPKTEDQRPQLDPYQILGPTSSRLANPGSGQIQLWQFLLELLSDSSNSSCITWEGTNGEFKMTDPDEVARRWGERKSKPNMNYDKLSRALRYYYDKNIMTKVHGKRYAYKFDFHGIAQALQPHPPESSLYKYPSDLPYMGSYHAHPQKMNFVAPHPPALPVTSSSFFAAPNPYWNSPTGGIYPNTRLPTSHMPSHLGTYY
# Outline: as §1
# ELF1 = ELF1 (Homo sapiens, UniProt P32519 1-619); settings: protein: recombinant; tags: N-terminal GST; dsDNA, one strand shown
# Chain of ELF1 (P32519 whole entry): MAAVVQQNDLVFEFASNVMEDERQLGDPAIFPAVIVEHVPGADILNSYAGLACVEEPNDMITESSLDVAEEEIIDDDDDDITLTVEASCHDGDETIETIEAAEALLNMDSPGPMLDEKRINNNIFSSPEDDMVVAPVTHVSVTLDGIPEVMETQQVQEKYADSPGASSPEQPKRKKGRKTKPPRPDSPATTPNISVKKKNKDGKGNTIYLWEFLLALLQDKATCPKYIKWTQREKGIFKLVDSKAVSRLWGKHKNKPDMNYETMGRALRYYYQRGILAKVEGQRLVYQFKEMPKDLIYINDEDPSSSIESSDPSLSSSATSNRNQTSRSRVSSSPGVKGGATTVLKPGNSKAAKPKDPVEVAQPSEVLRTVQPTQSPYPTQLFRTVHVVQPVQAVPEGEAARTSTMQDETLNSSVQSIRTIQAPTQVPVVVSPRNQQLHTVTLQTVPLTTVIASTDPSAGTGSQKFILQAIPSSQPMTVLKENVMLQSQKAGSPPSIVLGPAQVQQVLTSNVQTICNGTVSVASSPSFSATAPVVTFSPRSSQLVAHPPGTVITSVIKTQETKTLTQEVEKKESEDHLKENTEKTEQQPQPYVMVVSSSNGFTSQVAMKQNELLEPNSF
# Outline: as §1
# EHF = target: T5, EHF (Homo sapiens, UniProt Q9NZC4 1-300); settings: protein: recombinant; tags: N-terminal GST; dsDNA, one strand shown
# T5 sequence: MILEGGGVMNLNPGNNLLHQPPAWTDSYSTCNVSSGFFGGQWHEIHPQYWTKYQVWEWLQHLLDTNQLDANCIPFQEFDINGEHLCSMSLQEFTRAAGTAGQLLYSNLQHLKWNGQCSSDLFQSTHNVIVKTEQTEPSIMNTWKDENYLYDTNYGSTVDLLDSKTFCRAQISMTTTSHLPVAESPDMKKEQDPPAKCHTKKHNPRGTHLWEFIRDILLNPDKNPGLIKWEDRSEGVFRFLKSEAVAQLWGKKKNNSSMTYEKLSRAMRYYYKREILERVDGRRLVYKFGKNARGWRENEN
# Outline: as §1
# SPI1 = SPI1 (Homo sapiens, UniProt P17947 1-270); settings: protein: recombinant; tags: N-terminal GST; dsDNA, one strand shown
# Outline: as §1
# SPIB = SPIB (Homo sapiens, UniProt Q01892 1-262); settings: protein: recombinant; tags: N-terminal GST; dsDNA, one strand shown
# Chain of SPIB (Q01892 whole entry): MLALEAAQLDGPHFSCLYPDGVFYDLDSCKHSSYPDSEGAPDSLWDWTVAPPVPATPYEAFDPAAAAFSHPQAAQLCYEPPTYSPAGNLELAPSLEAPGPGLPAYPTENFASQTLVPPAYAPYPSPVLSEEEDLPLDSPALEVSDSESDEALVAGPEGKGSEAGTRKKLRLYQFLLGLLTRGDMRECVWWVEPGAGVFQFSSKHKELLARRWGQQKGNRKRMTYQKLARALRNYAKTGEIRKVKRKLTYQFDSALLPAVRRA
# Outline: as §1
# ELK3 = target: T6, ELK3 (Homo sapiens, UniProt P41970 1-407); settings: protein: recombinant; tags: N-terminal GST; dsDNA, one strand shown
# T6 sequence: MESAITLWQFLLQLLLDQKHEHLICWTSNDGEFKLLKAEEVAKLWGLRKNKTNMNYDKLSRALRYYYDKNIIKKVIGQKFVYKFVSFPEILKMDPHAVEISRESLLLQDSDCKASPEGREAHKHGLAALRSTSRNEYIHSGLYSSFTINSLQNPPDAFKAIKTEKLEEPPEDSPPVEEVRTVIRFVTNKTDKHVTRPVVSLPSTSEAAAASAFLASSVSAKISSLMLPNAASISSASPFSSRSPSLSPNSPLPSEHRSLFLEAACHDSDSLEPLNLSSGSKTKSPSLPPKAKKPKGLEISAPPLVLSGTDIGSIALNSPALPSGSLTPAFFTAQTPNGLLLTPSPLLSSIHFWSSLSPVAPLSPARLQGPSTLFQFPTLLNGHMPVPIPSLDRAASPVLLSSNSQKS
# Outline: as §1
# FEV = target: T7, FEV (Homo sapiens, UniProt Q99581 1-238); settings: protein: recombinant; tags: N-terminal GST; dsDNA, one strand shown
# T7 sequence: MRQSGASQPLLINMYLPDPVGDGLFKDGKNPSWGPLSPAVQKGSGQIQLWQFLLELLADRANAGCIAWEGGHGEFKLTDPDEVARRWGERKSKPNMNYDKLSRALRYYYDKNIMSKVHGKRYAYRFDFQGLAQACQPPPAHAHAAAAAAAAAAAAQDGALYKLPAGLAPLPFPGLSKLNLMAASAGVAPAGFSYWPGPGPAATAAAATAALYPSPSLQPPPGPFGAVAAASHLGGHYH
# Outline: as §1
# ETV5 = ETV5 (Homo sapiens, UniProt P41161 1-510); settings: protein: recombinant; tags: N-terminal GST; dsDNA, one strand shown
# Chain of ETV5 (P41161 whole entry): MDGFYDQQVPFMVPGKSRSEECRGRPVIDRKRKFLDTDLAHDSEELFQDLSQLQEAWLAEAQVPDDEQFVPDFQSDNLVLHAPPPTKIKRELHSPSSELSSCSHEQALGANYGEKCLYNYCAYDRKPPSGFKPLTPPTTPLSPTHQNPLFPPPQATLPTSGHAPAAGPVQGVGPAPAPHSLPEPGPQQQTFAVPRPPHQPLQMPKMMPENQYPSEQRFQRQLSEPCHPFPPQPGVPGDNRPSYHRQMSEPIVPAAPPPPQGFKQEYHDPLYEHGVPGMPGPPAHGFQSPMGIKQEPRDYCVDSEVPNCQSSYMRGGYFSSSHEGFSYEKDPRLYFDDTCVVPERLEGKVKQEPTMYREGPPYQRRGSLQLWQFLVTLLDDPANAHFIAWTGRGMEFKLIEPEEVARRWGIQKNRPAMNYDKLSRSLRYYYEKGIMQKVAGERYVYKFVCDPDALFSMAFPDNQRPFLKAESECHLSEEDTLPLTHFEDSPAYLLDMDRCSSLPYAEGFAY
# Outline: as §1
# HSF1 = HSF1 (Homo sapiens, UniProt Q00613 1-529); settings: protein: recombinant; tags: N-terminal GST; chain copies: 3; dsDNA, one strand shown
# Chain of HSF1 (Q00613 whole entry): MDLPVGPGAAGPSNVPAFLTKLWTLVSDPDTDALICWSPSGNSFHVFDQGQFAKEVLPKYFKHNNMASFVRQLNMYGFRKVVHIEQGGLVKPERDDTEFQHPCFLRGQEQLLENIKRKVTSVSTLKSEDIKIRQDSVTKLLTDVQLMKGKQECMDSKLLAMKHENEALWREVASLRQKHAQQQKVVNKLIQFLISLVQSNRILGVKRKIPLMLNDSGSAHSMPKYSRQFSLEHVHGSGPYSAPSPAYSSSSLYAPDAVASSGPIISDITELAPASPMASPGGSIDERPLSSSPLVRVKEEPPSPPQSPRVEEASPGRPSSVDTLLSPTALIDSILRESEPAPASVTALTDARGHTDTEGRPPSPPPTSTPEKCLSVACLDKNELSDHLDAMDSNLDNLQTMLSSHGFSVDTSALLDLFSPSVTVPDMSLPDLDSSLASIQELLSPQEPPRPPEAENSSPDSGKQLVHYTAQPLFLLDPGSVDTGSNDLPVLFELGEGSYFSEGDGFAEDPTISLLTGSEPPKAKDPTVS
# Outline: as §1
# SPIC = target: T8, SPIC (Homo sapiens, UniProt Q8N5J4 1-248); settings: protein: recombinant; tags: N-terminal GST; dsDNA, one strand shown
# T8 sequence: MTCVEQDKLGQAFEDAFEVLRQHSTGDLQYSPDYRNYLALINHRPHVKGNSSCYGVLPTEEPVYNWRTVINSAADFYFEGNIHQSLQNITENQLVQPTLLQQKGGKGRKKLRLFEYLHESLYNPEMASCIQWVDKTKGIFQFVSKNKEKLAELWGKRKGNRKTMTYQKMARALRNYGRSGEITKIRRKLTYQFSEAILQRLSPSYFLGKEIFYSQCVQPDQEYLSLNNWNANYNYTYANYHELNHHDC
# Outline: as §1
# ELF4 = ELF4 (Homo sapiens, UniProt Q99607 1-663); settings: protein: recombinant; tags: N-terminal GST; dsDNA, one strand shown
# Chain of ELF4 (Q99607 whole entry): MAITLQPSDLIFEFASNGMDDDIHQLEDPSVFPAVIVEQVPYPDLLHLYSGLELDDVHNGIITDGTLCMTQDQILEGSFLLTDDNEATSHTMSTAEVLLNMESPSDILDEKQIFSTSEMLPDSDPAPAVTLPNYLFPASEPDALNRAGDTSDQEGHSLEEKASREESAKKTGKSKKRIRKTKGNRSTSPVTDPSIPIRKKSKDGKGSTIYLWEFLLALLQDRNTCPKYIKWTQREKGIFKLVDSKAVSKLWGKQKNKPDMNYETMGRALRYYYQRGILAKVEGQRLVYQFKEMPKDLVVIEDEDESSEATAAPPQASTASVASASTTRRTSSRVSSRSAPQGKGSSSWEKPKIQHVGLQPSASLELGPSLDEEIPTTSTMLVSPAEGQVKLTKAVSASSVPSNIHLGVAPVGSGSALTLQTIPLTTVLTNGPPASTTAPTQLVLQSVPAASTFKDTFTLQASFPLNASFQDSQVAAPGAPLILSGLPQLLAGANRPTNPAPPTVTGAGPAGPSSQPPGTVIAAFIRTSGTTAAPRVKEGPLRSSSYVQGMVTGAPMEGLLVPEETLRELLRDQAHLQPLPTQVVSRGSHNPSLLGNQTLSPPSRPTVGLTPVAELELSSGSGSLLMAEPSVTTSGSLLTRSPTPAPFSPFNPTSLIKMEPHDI
# Outline: as §1
# ELK4 = target: T9, ELK4 (Homo sapiens, UniProt P28324-2 1-405); settings: protein: recombinant; tags: N-terminal GST; dsDNA, one strand shown
# T9 sequence: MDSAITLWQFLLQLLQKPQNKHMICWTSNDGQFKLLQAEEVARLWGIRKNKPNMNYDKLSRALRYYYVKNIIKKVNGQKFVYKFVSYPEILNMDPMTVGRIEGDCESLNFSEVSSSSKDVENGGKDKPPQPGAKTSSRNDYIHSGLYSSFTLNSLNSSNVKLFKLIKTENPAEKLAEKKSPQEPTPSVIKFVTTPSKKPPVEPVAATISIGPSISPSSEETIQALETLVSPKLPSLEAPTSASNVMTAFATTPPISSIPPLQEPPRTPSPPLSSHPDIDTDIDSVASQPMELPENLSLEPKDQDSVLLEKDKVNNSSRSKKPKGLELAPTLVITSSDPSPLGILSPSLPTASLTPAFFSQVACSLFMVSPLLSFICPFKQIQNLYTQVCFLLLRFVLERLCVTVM
# Outline: as §1
# ETV2 = target: T10, ETV2 (Homo sapiens, UniProt O00321 1-342); settings: protein: recombinant; tags: N-terminal GST; dsDNA, one strand shown
# T10 sequence: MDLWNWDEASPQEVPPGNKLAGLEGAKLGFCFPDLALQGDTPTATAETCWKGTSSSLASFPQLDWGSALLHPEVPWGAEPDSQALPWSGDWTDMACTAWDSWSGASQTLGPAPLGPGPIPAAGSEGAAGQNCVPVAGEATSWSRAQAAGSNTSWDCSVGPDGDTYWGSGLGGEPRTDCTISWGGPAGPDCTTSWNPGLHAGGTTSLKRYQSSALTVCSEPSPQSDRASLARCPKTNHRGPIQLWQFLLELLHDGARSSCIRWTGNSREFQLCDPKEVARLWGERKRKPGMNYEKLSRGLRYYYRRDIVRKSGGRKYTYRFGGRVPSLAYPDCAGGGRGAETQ
# Outline: as §1
# ELF3 = target: T11, ELF3 (Homo sapiens, UniProt P78545 1-371); settings: protein: recombinant; tags: N-terminal GST; dsDNA, one strand shown
# T11 sequence: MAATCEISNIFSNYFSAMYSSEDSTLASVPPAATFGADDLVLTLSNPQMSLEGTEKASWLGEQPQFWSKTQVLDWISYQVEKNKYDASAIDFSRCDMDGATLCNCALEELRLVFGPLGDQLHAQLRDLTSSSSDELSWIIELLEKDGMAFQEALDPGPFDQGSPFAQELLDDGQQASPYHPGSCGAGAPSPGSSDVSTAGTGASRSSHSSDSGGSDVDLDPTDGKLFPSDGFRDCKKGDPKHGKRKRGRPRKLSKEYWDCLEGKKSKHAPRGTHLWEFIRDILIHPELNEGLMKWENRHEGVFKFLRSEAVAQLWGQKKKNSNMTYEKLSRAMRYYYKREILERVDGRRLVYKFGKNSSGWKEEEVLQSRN
# Outline: as §1
# CRX = CRX (Homo sapiens, UniProt O43186 1-299); settings: protein: recombinant; tags: N-terminal GST; dsDNA, one strand shown
# Chain of CRX (O43186 whole entry): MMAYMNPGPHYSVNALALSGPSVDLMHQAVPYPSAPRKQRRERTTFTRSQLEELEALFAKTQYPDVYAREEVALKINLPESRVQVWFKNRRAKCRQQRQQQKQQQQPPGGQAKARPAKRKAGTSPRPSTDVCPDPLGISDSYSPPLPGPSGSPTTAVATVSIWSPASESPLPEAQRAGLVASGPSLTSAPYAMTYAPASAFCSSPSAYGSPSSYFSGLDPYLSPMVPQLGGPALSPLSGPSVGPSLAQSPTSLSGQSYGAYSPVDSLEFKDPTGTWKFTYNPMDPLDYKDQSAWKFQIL
# Outline: as §1
# ETV1 = ETV1 (Homo sapiens, UniProt P50549 1-477); settings: protein: recombinant; tags: N-terminal GST; dsDNA, one strand shown
# Chain of ETV1 (P50549 whole entry): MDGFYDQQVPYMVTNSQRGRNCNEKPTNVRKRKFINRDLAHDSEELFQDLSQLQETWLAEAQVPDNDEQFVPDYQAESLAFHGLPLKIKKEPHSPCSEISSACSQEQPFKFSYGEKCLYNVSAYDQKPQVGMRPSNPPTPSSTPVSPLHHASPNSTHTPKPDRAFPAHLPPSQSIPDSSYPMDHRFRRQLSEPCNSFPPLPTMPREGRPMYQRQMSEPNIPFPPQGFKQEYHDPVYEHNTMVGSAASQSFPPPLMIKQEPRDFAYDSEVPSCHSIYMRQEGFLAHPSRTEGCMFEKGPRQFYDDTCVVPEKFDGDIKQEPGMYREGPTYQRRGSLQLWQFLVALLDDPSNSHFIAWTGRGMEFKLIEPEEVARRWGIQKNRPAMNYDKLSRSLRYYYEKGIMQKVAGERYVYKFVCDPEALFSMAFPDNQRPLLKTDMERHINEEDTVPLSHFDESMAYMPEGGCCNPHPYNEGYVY
# Outline: as §1
sequence,measurement,setting,value
TAACAA,binding signal,FLI1,"1.22 fold enrichment (6-mer frequency, TF over GST control)"
same,binding signal,ELK1,"1.22 fold enrichment (6-mer frequency, TF over GST control)"
same,binding signal,GABPA,"1.14 fold enrichment (6-mer frequency, TF over GST control)"
same,binding signal,ERG,"1.18 fold enrichment (6-mer frequency, TF over GST control)"
same,binding signal,ELF1,"1.2 fold enrichment (6-mer frequency, TF over GST control)"
same,binding signal,EHF,"1.19 fold enrichment (6-mer frequency, TF over GST control)"
same,binding signal,SPI1,"1.14 fold enrichment (6-mer frequency, TF over GST control)"
same,binding signal,SPIB,"1.13 fold enrichment (6-mer frequency, TF over GST control)"
same,binding signal,ELK3,"1.34 fold enrichment (6-mer frequency, TF over GST control)"
same,binding signal,FEV,"1.18 fold enrichment (6-mer frequency, TF over GST control)"
same,binding signal,ETV5,"1.12 fold enrichment (6-mer frequency, TF over GST control)"
same,binding signal,HSF1,"1.25 fold enrichment (6-mer frequency, TF over GST control)"
same,binding signal,SPIC,"1.12 fold enrichment (6-mer frequency, TF over GST control)"
same,binding signal,ELF4,"1.19 fold enrichment (6-mer frequency, TF over GST control)"
same,binding signal,ELK4,"1.15 fold enrichment (6-mer frequency, TF over GST control)"
same,binding signal,ETV2,"1.26 fold enrichment (6-mer frequency, TF over GST control)"
same,binding signal,ELF3,"1.28 fold enrichment (6-mer frequency, TF over GST control)"
same,binding signal,CRX,"1.48 fold enrichment (6-mer frequency, TF over GST control)"
same,binding signal,ETV1,"1.2 fold enrichment (6-mer frequency, TF over GST control)"
